Compounds without any hit were thinned out: in the full panel of roughly 79,000, 15% have a hit. Unmarked numbers belong to inactive results. Activity calls are given as the source filed them. Rule as the data show it: active = growth inhibition above about 70%; inactive = the rest.
Columns and labels:
[1] = NCI Yeast Anticancer Drug Screen. Data for the rad52 strain (AID 147);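 also: 0% = growth of vehicle-treated control cultures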; details: S. cerevisiae rad52 mutant growth inhibition, hits give high values
How it was run: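 DNA repair-defective yeast; compound exposure; growth scored against vehicle controls.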

[2] = NCI Yeast Anticancer Drug Screen. Data for the wt1 strain (AID 149);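 also: 0% = growth of vehicle-treated wt1 cultures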; details: S. cerevisiae wt1 strain (SPY 50644) growth inhibition, hits give high values
How it was run: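 Each compound is tested on wt1 yeast and the loss of growth versus vehicle gives the inhibition value.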

[3] = NCI Yeast Anticancer Drug Screen. Data for the rad50EPP+ strain (AID 151);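 also: 0% = growth of vehicle-treated control cultures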; details: S. cerevisiae rad50 mutant strain, hits give high values
How it was run: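 rad50EPP+ yeast treated with test compounds. Readout: growth vs vehicle control.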

[4] = NCI Yeast Anticancer Drug Screen. Data for the mgt1 strain (AID 153); details: S. cerevisiae mgt1 mutant growth inhibition, hits give high values
How it was run: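 Growth inhibition relative to vehicle controls was scored for the mgt1 yeast strain after compound exposure.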

[5] = NCI Yeast Anticancer Drug Screen. Data for the rad50 strain (AID 155);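 also: 0% = growth of vehicle-only cultures of the same strain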; details: S. cerevisiae rad50 strain growth inhibition, hits give high values
How it was run: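 Vehicle-treated cultures provide the reference for the growth inhibition reported for compound-exposed, repair-deficient yeast.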

[6] = NCI Yeast Anticancer Drug Screen. Data for the mec2-1 strain (AID 157); details: S. cerevisiae mec2-1 strain, hits give high values
How it was run: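 Growth inhibition is read against vehicle-treated controls after compound exposure of the mec2-1 yeast strain, which is defective in DNA damage repair or cell cycle control.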

[7] = NCI Yeast Anticancer Drug Screen. Data for the sgs1 mgt1 strain (AID 161);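 also: 0% = growth of cultures given vehicle only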; details: S. cerevisiae sgs1 mgt1 strain, hits give high values
How it was run: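 Yeast cells carrying a defined DNA-repair defect were exposed to test compounds. Growth inhibition was measured relative to vehicle-treated controls.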

[8] = NCI Yeast Anticancer Drug Screen. Data for the CLN2oe strain (AID 163);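 also: 0% = growth of vehicle-only control cultures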; details: S. cerevisiae CLN2oe strain, hits give high values
How it was run: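 Compound-treated yeast; growth vs vehicle ctrl = % inhibition. Genetically altered strain (cell-cycle control).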

[9] = NCI Yeast Anticancer Drug Screen. Data for the cln2 rad14 strain (AID 165);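 also: 0% = growth equal to vehicle treated cultures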; details: S. cerevisiae cln2 rad14 strain, hits give high values
How it was run: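 Growth inhibition, relative to vehicle-treated controls, is the read-out. The test organism is a yeast strain with defined genetic alterations, cln2 rad14.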

[10] = NCI Yeast Anticancer Drug Screen. Data for the bub3 strain (AID 167); details: S. cerevisiae bub3 mutant strain, hits give high values
How it was run: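 Mutant yeast screening strain plus compound; vehicle-treated cultures serve as the 0% inhibition reference.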

[11] = NCI Yeast Anticancer Drug Screen. Data for the wt2 strain (AID 169); details: S. cerevisiae wt2 strain growth inhibition, hits give high values
How it was run: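 Compound exposure of yeast; growth compared with vehicle controls; inhibition reported.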

[12] = NCI Yeast Anticancer Drug Screen. Data for the mlh1 strain (AID 171);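 also: 0% = growth of vehicle-treated control cultures of the same strain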; details: S. cerevisiae mlh1 strain growth inhibition, hits give high values
How it was run: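 Compounds are applied to a genetically altered yeast strain, and its growth is compared with that of vehicle-treated cultures to give percent inhibition.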

[13] = NCI Yeast Anticancer Drug Screen. Data for the sgs1 strain (AID 173);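 also: 0% = growth of vehicle-only control cultures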; details: S. cerevisiae sgs1 mutant, hits give high values
How it was run: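 Compounds applied to genetically altered yeast; growth compared with vehicle-treated cultures to give % inhibition.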

[14] = NCI Yeast Anticancer Drug Screen. Data for the mlh1 rad18 strain (AID 175); details: S. cerevisiae mlh1 rad18 strain growth inhibition, hits give high values
How it was run: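 Cells of a genetically altered yeast strain, deficient in DNA damage repair, were treated with compound. Their growth was then compared with that of vehicle-treated cultures to give inhibition.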

[15] = NCI Yeast Anticancer Drug Screen. Data for the rad18 strain (AID 177); details: S. cerevisiae rad18 mutant growth inhibition, hits give high values
How it was run: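 Compounds are applied to a repair-deficient yeast strain, and growth is compared with that of vehicle-treated cultures to give percent inhibition.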

[16] = NCI Yeast Anticancer Drug Screen. Data for the rad14 strain (AID 159);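 also: 0% = growth of vehicle-treated control cultures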; details: S. cerevisiae rad14 strain growth inhibition, hits give high values
How it was run: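 Inhibition of growth is reported for a repair-deficient yeast mutant following compound treatment, calculated relative to cultures that received vehicle.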

[17] = at 5.0 µM (retest, dose inferred, filed as 0.5)
[18] = at 50.0 µM (retest, dose inferred, filed as 5.0)

CN(C)c1ccc(Sc2ccc3nc(N)nc(N)c3c2)cc1 showed a growth inhibition ([1]; at 1.2 µM) of 9%, a growth inhibition ([1]; at 3.7 µM) of 28% and a growth inhibition ([1]; at 11.0 µM) of 31%. The growth inhibition ([1]; at 33.0 µM) was 27%, the growth inhibition ([1]; at 100.0 µM) was 51% and the growth inhibition ([2]; at 1.2 µM) was 15%. For the same compound, the growth inhibition ([2]; at 3.7 µM) was 12%, the growth inhibition ([2]; at 11.0 µM) was 10% and the growth inhibition ([2]; at 33.0 µM) was -7%. It also gave a growth inhibition ([2]; at 100.0 µM) of -5%, a growth inhibition ([3]; at 1.2 µM) of 15% and a growth inhibition ([3]; at 3.7 µM) of 30%. It also gave a growth inhibition ([3]; at 11.0 µM) of 24%, a growth inhibition ([3]; at 33.0 µM) of 30% and a growth inhibition ([3]; at 100.0 µM) of 28%. For the same compound, the growth inhibition ([4]; at 1.2 µM) was -5%, the growth inhibition ([4]; at 3.7 µM) was 2% and the growth inhibition ([4]; at 11.0 µM) was -4%. The growth inhibition ([4]; at 33.0 µM) was -11%, the growth inhibition ([4]; at 100.0 µM) was 7% and the growth inhibition ([5]; at 1.2 µM) was -18%. For the same compound, the growth inhibition ([5]; at 3.7 µM) was 7%, the growth inhibition [5, 17] was 41% and the growth inhibition ([5]; at 11.0 µM) was 8%. It also gave a growth inhibition ([5]; at 33.0 µM) of 5%, a growth inhibition [5, 18] of 41% and a growth inhibition ([5]; at 50.0 µM) of 60%. It also gave a growth inhibition ([5]; at 100.0 µM) of 40%, a growth inhibition ([6]; at 1.2 µM) of -28% and a growth inhibition ([6]; at 3.7 µM) of -28%. It also gave a growth inhibition [6, 17] of 28%, a growth inhibition ([6]; at 11.0 µM) of -4% and a growth inhibition ([6]; at 33.0 µM) of 13%. For the same compound, the growth inhibition [6, 18] was 80% (active), the growth inhibition ([6]; at 50.0 µM) was 89.3% (active) and the growth inhibition ([6]; at 100.0 µM) was 55%. It also gave a growth inhibition [7, 17] of 29%, a growth inhibition [7, 18] of 67% and a growth inhibition ([7]; at 50.0 µM) of 60%. The growth inhibition ([8]; at 1.2 µM) was 17%, the growth inhibition ([8]; at 3.7 µM) was 8% and the growth inhibition ([8]; at 11.0 µM) was 17%. It also gave a growth inhibition ([8]; at 33.0 µM) of -11%, a growth inhibition ([8]; at 100.0 µM) of 18% and a growth inhibition [9, 17] of 24%. The growth inhibition [9, 18] was 6%, the growth inhibition ([9]; at 50.0 µM) was 25.4% and the growth inhibition ([10]; at 1.2 µM) was -17%. For the same compound, the growth inhibition ([10]; at 3.7 µM) was -11%, the growth inhibition [10, 17] was 27% and the growth inhibition ([10]; at 11.0 µM) was -20%. The growth inhibition ([10]; at 33.0 µM) was -17%, the growth inhibition [10, 18] was 43% and the growth inhibition ([10]; at 50.0 µM) was 21.9%. The growth inhibition ([10]; at 100.0 µM) was -9%, the growth inhibition ([11]; at 1.2 µM) was -4% and the growth inhibition ([11]; at 3.7 µM) was -1%. The growth inhibition ([11]; at 11.0 µM) was 9%, the growth inhibition ([11]; at 33.0 µM) was 7% and the growth inhibition ([11]; at 100.0 µM) was 1%. It also gave a growth inhibition ([12]; at 1.2 µM) of -4%, a growth inhibition ([12]; at 3.7 µM) of -8% and a growth inhibition ([12]; at 11.0 µM) of -16%. For the same compound, the growth inhibition ([12]; at 33.0 µM) was -9%, the growth inhibition ([12]; at 100.0 µM) was 18% and the growth inhibition ([13]; at 1.2 µM) was 14%. The growth inhibition ([13]; at 3.7 µM) was 21%, the growth inhibition ([13]; at 11.0 µM) was 24% and the growth inhibition ([13]; at 33.0 µM) was 17%. It also gave a growth inhibition ([13]; at 100.0 µM) of 18%, a growth inhibition [14, 17] of 34% and a growth inhibition [14, 18] of 34%. The growth inhibition ([14]; at 50.0 µM) was 51.8%, the growth inhibition ([15]; at 1.2 µM) was 3% and the growth inhibition ([15]; at 3.7 µM) was -17%. It also gave a growth inhibition ([15]; at 11.0 µM) of -12%, a growth inhibition ([15]; at 33.0 µM) of -17% and a growth inhibition ([15]; at 100.0 µM) of 11%.

For O=[N+]([O-])c1cc2no[n+]([O-])c2cc1N1CCCCC1, the growth inhibition ([1]; at 1.2 µM) was 31%, the growth inhibition ([1]; at 3.7 µM) was 65% and the growth inhibition ([1]; at 11.0 µM) was 98% (active). For the same compound, the growth inhibition ([1]; at 33.0 µM) was 96% (active), the growth inhibition ([1]; at 100.0 µM) was 95% (active) and the growth inhibition ([2]; at 1.2 µM) was -32%. The growth inhibition ([2]; at 3.7 µM) was 53%, the growth inhibition ([2]; at 11.0 µM) was 99% (active) and the growth inhibition ([2]; at 33.0 µM) was 98% (active). The growth inhibition ([2]; at 100.0 µM) was 97% (active), the growth inhibition ([3]; at 1.2 µM) was 26% and the growth inhibition ([3]; at 3.7 µM) was 83% (active). For the same compound, the growth inhibition ([3]; at 11.0 µM) was 98% (active), the growth inhibition ([3]; at 33.0 µM) was 99% (active) and the growth inhibition ([3]; at 100.0 µM) was 98% (active). The growth inhibition ([4]; at 1.2 µM) was 4%, the growth inhibition ([4]; at 3.7 µM) was 56% and the growth inhibition ([4]; at 11.0 µM) was 98% (active). For the same compound, the growth inhibition ([4]; at 33.0 µM) was 98% (active), the growth inhibition ([4]; at 100.0 µM) was 98% (active) and the growth inhibition ([6]; at 1.2 µM) was 28%. The growth inhibition ([6]; at 3.7 µM) was 82% (active), the growth inhibition [6, 17] was 41% and the growth inhibition ([6]; at 11.0 µM) was 98% (active). For the same compound, the growth inhibition ([6]; at 33.0 µM) was 98% (active), the growth inhibition [6, 18] was 93% (active) and the growth inhibition ([6]; at 50.0 µM) was 92.8% (active). For the same compound, the growth inhibition ([6]; at 100.0 µM) was 97% (active), the growth inhibition ([16]; at 1.2 µM) was -8% and the growth inhibition ([16]; at 3.7 µM) was 56%. For the same compound, the growth inhibition ([16]; at 11.0 µM) was 99% (active), the growth inhibition ([16]; at 33.0 µM) was 99% (active) and the growth inhibition ([16]; at 100.0 µM) was 98% (active). The growth inhibition [7, 17] was 1%, the growth inhibition [7, 18] was -4% and the growth inhibition ([7]; at 50.0 µM) was 92.4% (active). The growth inhibition ([8]; at 1.2 µM) was 27%, the growth inhibition ([8]; at 3.7 µM) was 60% and the growth inhibition ([8]; at 11.0 µM) was 96% (active). The growth inhibition ([8]; at 33.0 µM) was 97% (active), the growth inhibition ([8]; at 100.0 µM) was 97% (active) and the growth inhibition [9, 17] was 0%. The growth inhibition [9, 18] was -46%, the growth inhibition ([9]; at 50.0 µM) was 90.7% (active) and the growth inhibition ([10]; at 1.2 µM) was -24%. The growth inhibition ([10]; at 3.7 µM) was -8%, the growth inhibition [10, 17] was -2% and the growth inhibition ([10]; at 11.0 µM) was 71% (active). The growth inhibition ([10]; at 33.0 µM) was 96% (active), the growth inhibition [10, 18] was -16% and the growth inhibition ([10]; at 50.0 µM) was 91.3% (active). The growth inhibition ([10]; at 100.0 µM) was 96% (active), the growth inhibition ([11]; at 1.2 µM) was 0% and the growth inhibition ([11]; at 3.7 µM) was 74% (active). For the same compound, the growth inhibition ([11]; at 11.0 µM) was 99% (active), the growth inhibition ([11]; at 33.0 µM) was 99% (active) and the growth inhibition ([11]; at 100.0 µM) was 98% (active). For the same compound, the growth inhibition ([12]; at 1.2 µM) was 24%, the growth inhibition ([12]; at 3.7 µM) was 68% and the growth inhibition ([12]; at 11.0 µM) was 98% (active). For the same compound, the growth inhibition ([12]; at 33.0 µM) was 99% (active), the growth inhibition ([12]; at 100.0 µM) was 100% (active) and the growth inhibition ([13]; at 1.2 µM) was 51%. The growth inhibition ([13]; at 3.7 µM) was 72% (active), the growth inhibition ([13]; at 11.0 µM) was 98% (active) and the growth inhibition ([13]; at 33.0 µM) was 99% (active). For the same compound, the growth inhibition ([13]; at 100.0 µM) was 98% (active), the growth inhibition [14, 17] was 51% and the growth inhibition [14, 18] was 89% (active). For the same compound, the growth inhibition ([14]; at 50.0 µM) was 91.5% (active), the growth inhibition ([15]; at 1.2 µM) was 31% and the growth inhibition ([15]; at 3.7 µM) was 73% (active). The growth inhibition ([15]; at 11.0 µM) was 97% (active), the growth inhibition ([15]; at 33.0 µM) was 97% (active) and the growth inhibition ([15]; at 100.0 µM) was 96% (active).
